From PubChem
JMJD2A Tudor inh: inhibitors of human JMJD2A Tudor domain | O75164 | AlphaScreen JMJD2A-Tudor / H3K4me3 peptide binding | Potency, µM (series often up to 114 µM), for the others: at the top dose activity change, negative = inhibition, usual class: inhibitors | 4.4% of 390,000 active; further: on the % scale 0 is the no-effect control and ±100 the full control effect; nearly all actives have a fitted effect of over 50% in size
Sfp PPTase inh: Sfp phosphopantetheinyl transferase inhibition; Potency, µM, for the others: largest response in the series, negative = inhibition, hits mostly inhibitors; AID 1490; 3.5% of 310,000 active; Q9F4F7; Biochemical Sfp PPTase activity, qHTS;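 further: the enzyme is Sfp with the accession as filed and its product quenches rhodamine fluorescence; 0% = enzyme reaction without inhibitor and -100% = no enzyme wells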
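Reaction rates are the 30-min fluorescence difference (ex 525, em 598 nm) in wells containing 15 nM Sfp, 5 uM rhodamine-CoA and 12.5 uM BHQ-2-YbbR at pH 7.6 with 10 mM MgCl2.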
TDP1 block: inhibitors of human tyrosyl-DNA phosphodiesterase TDP1; Q9NUW8; recombinant TDP1, AlphaScreen DNA substrate cleavage; Potency, µM (highest dose often 130 µM), without a hit: at the top dose activity change, negative = inhibition, usual class: inhibitors; 0.28% of 350,000 active; further: on the % scale 0 is the no-effect control and ±100 the full control effect; nearly all actives have a fitted effect of over 40% in size
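Enzyme-compound mixtures sat 15 min at room temperature, followed by a 5 min reaction with 15 nM final substrate and 10 min with AlphaScreen beads. Recombinant human Tdp1 was used at 1 nM final.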
G9a inh: inhibitors of human histone lysine methyltransferase G9a; G9a H3K9 monomethylation, AlphaScreen, 2 h; Potency, µM (series often up to 102 µM), inactives show top-dose activity, negative = inhibition, hits mostly inhibitors; 8.8% of 350,000 active; further: on the % scale 0 is the no-effect control and ±100 the full control effect; nearly all actives have a fitted effect of over 75% in size
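Chemiluminescent proximity detection of H3K9 monomethylation, read after 10 min bead incubation in the dark. Reaction: 20 nM G9a, 500 nM biotin-H3K9 peptide, 20 uM SAM cofactor, 2 h, room temperature, following 15 min enzyme-compound preincubation.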
HP1b chromo inh: blocks HP1-beta chromodomain binding to methylated histone tails; P83916; AlphaScreen HP1-beta / biotin-H3K9me3 peptide binding; 0.56% of 390,000 active; Potency, µM (titrated, usually from 114 µM), inactives show top-dose activity change, negative = inhibition, actives largely listed as inhibitors; further: nearly all actives have a fitted effect of over 70% in size
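AlphaScreen: HP1-beta (50 nM) preformed 30 min with biotin-H3(1-18)K9me3 peptide (50 nM) in PBS pH 7.4, 0.01% Tween-20. Compound added for 30 min at RT, then streptavidin donor/nickel chelate acceptor beads (10 ug/mL) for 30 min.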
BAZ2B block: inhibitors of human BAZ2B bromodomain. Q9UIF8. AlphaScreen BAZ2B-H3K14Ac peptide displacement. Potency, µM (highest dose often 114 µM), for inactives: at the top dose activity change, negative = inhibition, actives largely listed as inhibitors. 4.4% of 360,000 active; further: on the % scale 0 is the no-effect control and ±100 the full control effect; nearly all actives have a fitted effect of over 60% in size
Target sequence (Q9UIF8 whole entry, looked up): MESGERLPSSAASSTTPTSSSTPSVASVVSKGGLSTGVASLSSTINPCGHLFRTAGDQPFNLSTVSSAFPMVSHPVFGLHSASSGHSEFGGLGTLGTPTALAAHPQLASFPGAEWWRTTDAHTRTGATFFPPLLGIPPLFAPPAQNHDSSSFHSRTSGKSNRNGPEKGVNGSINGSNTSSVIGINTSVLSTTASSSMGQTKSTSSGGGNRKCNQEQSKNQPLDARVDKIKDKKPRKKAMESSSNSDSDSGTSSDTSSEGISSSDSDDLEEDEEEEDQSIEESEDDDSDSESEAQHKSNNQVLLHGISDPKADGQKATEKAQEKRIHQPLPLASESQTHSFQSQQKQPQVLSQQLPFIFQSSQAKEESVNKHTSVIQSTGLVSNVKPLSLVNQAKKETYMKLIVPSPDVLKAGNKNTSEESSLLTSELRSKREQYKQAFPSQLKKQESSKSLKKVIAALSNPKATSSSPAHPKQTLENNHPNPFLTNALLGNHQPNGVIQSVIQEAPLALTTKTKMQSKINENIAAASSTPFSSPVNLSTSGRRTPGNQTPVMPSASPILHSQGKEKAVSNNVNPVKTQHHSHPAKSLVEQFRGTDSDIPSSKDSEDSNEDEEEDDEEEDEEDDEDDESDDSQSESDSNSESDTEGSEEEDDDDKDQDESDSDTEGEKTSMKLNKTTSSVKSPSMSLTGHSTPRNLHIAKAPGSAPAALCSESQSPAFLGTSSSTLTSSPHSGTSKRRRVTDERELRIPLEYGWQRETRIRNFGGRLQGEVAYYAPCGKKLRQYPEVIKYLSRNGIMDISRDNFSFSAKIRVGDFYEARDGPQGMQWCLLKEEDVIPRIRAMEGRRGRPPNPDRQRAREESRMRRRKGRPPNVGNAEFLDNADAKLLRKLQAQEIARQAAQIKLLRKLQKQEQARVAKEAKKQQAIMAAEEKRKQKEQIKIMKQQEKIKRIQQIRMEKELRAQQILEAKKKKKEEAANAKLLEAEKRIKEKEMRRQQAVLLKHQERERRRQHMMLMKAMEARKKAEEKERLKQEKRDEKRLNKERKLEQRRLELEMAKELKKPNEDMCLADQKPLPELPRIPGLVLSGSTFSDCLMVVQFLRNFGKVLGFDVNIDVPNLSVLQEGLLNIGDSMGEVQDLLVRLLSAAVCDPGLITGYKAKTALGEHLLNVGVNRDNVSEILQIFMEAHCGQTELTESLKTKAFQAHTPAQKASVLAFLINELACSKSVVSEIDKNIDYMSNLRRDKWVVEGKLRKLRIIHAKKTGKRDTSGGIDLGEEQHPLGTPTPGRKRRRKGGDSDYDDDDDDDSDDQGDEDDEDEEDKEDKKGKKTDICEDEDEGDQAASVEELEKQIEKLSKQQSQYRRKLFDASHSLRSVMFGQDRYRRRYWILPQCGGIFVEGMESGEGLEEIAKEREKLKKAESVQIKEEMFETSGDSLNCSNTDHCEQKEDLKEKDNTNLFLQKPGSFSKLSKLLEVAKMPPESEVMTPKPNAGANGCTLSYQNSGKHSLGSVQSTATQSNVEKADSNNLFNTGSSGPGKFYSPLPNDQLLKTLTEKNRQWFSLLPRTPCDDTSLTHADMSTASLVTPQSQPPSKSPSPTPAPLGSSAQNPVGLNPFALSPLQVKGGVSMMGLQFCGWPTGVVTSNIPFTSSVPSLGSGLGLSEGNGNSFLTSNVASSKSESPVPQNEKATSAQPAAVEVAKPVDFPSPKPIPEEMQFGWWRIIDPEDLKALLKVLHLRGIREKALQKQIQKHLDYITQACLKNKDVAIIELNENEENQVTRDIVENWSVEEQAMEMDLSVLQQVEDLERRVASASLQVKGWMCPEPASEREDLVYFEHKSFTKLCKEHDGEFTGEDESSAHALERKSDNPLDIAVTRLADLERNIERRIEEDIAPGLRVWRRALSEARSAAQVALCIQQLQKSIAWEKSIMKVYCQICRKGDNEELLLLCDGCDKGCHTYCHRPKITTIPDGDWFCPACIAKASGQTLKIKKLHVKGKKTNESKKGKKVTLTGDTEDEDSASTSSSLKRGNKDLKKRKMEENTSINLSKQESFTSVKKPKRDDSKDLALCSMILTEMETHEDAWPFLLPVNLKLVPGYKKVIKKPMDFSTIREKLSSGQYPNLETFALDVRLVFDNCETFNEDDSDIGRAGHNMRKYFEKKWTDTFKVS
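BAZ2B (50 nM) with biotin-H3(5-23)K14Ac peptide (50 nM) in PBS pH 7.4, 0.01% Tween-20, preformed 30 min, then compound 30 min at room temperature; top concentration 110uM. AlphaScreen streptavidin donor/nickel chelate acceptor beads (10 ug/mL final), 20 min dark, signal read.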
Numbers without * were called inactive; ? = inconclusive; · = no result given; ! = a repeat was not active; [ ] = another dose, or the depositor's remark. This is a sample that favours compounds with a hit; in the whole collection about 12% have one here. The call rests on the fitted dose curve; in most records, active means well fitted curve in the direction sought with a large enough effect; inconclusive means small, poorly fitted or top-dose-only effect, or another doubt; inactive means no such curve, though single readings can be large; an effect the other way counts as inactive or inconclusive. Potency means the concentration at half of the fitted maximal effect.

SMILES	JMJD2A Tudor inh	Sfp PPTase inh	TDP1 block	G9a inh	HP1b chromo inh	BAZ2B block
COc1ccc(C2=NN(CN3C(=O)C(=O)c4ccccc43)C(c3ccc(OC)cc3)C2)cc1 (stereo not given)	?	-3.8%	5.3%	44.7µM*	8.5%	?
CCCCNC(=O)Cn1nc(N2CCN(c3ccccc3OC)CC2)ccc1=O	-12.0%	·	-2.6%	0.5%[59 µM]	24.6%	?
O=C(CNC(=O)c1ccccc1)OCC(=O)N1N=C(c2ccc(Cl)cc2)CC1c1ccco1 (stereo not given)	-18.2%	-9.3%	8.9%	-41.8%	-7.3%	-27.9%
CNc1ccc(Br)cc(C(=O)/C=C/c2ccc(OC)cc2)c1=O	-30.8%	?	-10.5%	10µM*	-9.0%	44.7µM*
Cc1ccc(/C=C2/SC(=S)N(C3CCCCC3)C2=O)o1	-31.7%	-27.2%	10.0%	39.8µM*	-13.6%[57 µM]	?
CCOc1cc(CNc2ccc(Br)cc2)cc(Br)c1OCC(=O)NC(C)(C)C	-9.4%	7.2%	2.0%	1.0%[59 µM]	11.3%	-9.6%
CCN(c1ccccc1)S(=O)(=O)c1ccc(OC)c(NC(=O)C2CCC2)c1	-5.6%	·	-3.6%	·	13.2%	·
COc1cc(-c2noc(C)c2C(=O)NCCc2c[nH]c3ccccc23)cc(OC)c1OC	?	6.8%	·	31.6µM*	13.8%	50.1µM*
CC(C)(C)OC(=O)Cc1nnc(C(C(=O)OCc2ccccc2)c2ccccc2)o1 (stereo not given)	9.6%	·	-7.8%	·	·	·
C=C/C(C)=C/CC1C(=C)CCC2C(C)(C(=O)O)CCCC12C (stereo not given)	56.2µM*	-1.9%	·	5.1%[12.7 µM]	19.6%	-34.0%
Nc1cc(=O)[nH]c(SCC(=O)Nc2ccccc2Sc2ccccc2)n1	-6.2%	20.2%	3.5%	-10.6%	47.8%	-18.1%
Cc1ccc(/C=C2\SC(=S)N(CC3CCCO3)C2=O)o1 (stereo not given)	35.5µM*	10µM*	11.2%	5.62µM*	31.6µM*	31.6µM*
Cc1ccc(S(=O)(=O)N/N=C2/CCCCC2C2CCCCC2)cc1[N+](=O)[O-] (stereo not given)	28.2µM*	-7.2%	11.5%	?	?	-2.4%
COc1ccc2oc(C(=O)Nc3nc4ccccc4[nH]3)c(C)c2c1	-3.1%	?	·	7.7%[12.7 µM]	44.9%	-0.5%
COc1ccccc1N1CC(C(=O)Nc2nnc(SCc3cccnc3)s2)CC1=O (stereo not given)	-15.2%	-16.0%	3.6%	·	36.8%	-2.6%
O=C1NC(=O)c2cc(Nc3ccccc3)c(Nc3ccccc3)cc21	·	6.5%	17.4%	21.2µM*!	·	·
CCOC(=O)C1=C(C)N=c2s/c(=C\c3ccc(C(=O)O)cc3)c(=O)n2C1c1ccc(F)cc1 (stereo not given)	?	?	·	79.4µM*	-9.5%	?
Cc1cc(Cn2ccnc2)c(C)c([N+](=O)[O-])c1Cn1ccnc1	-9.4%	9.0%	·	11.5%	31.0%	79.4µM*
COc1ccc(NC(=O)CN(C)CC(=O)Nc2ccccc2SC)cc1	31.6µM*	?	-2.6%	8.91µM*	?	20µM*
O=C1CC(=O)NC(SCC(=O)Nc2ccccc2[N+](=O)[O-])=N1	35.5µM*	?	·	25.1µM*	?	39.8µM*
CC12CN3CC(=O)N4CC5(C)CN(CC(C)(C4)C5=O)C(=O)CN(C1)CC(C)(C3)C2=O	-22.4%	6.6%	1.0%	35.5µM*	37.6%	-8.3%
CS(=O)(=O)N1CCC(C(=O)O)CC1	-12.9%	8.3%	1.4%	-0.1%	13.2%	5.62µM*
CN(C)CC(O)COc1cccc(OCC(O)CN(C)C)c1 (stereo not given)	-14.4%	8.9%	0.0%	-2.1%[12.7 µM]	23.3%	5.9%
O=C1c2ccccc2C(=O)N1CCCc1c[nH]c2ccccc12	?	8.1%	5.7%	50.1µM*	?	?
CCOc1ccc(-c2nnc3ccc(SCC(=O)N4CCCCC4)nn23)cc1	-9.0%	13.5%	3.1%	35.5µM*	66.3%	7.7%
SMILES	JMJD2A Tudor inh	Sfp PPTase inh	TDP1 block	G9a inh	HP1b chromo inh	BAZ2B block
CC(=O)c1cccc(NC(=O)[C@H](Cc2ccccc2)N2Cc3ccccc3C2=O)c1	-17.5%	·	5.8%	1.7%[59 µM]	18.1%	-20.8%
CN1C(=O)C2(c3ccccc31)N(c1cccc(F)c1)C(=O)CS2(=O)=O (stereo not given)	-11.0%	·	3.2%	15.8µM*	54.0%	27.4%[57.1 µM]
COc1ccc(OCCC(=O)Nc2cc3c(cc2C(=O)O)OCCCO3)cc1	-14.4%	·	1.0%	-31.5%	7.6%	-0.8%
COc1ccccc1-c1ccc2ncnc(NCc3cccnc3)c2c1	·	-18.7%	-6.9%[56.1 µM]	·	·	·
O=C(c1ccco1)[C@@H]1[C@@H]2C(=O)N(c3ccc(F)cc3)C(=O)[C@@H]2[C@H]2C=Cc3ccccc3N21	?	50.1µM*	7.9%	6.31µM*	-26.3%	-37.1%
CCCN1C(=O)c2cc(C(=O)Nc3ccc(OC)c(OC)c3)ccc2C1Nc1ccc(OC)c(OC)c1 (stereo not given)	-13.2%	-16.8%	5.7%	-1.0%	36.1%	-6.6%
O=C(c1ccco1)N1CCN(CC(=O)N2c3ccccc3CCc3ccccc32)CC1	1µM*	?	-5.2%	?	14.1µM*	17.8µM*
CC(=O)CCc1c(C)c2cccc(C)c2[nH]c1=O	-19.8%	3.0%	5.1%	?	-11.9%	?
O=C(O)C1(Nc2ccccc2Cl)CCCC1	0.0%	·	·	·	22.6%	·
CCOc1ccc(CNC(=O)c2ccc3c(c2)sc2nc(-c4ccccc4)cn23)cc1	-3.6%	·	1.3%	2.4%[59 µM]	37.0%	-12.6%
Cc1ccc(C)c(SCC(=O)Nc2cccc(S(=O)(=O)N3CCOCC3)c2)c1	-8.9%	·	-3.0%	6.3%[0.501 µM]	29.9%	-4.5%
CC(C)(C)c1ccc(CN2N=Nc3ccccc3S2(=O)=O)cc1	-11.6%	2.82µM*	9.3%	-23.9%[0.0925 µM]	-10.5%	-11.2%
Cc1ccc(NS(=O)(=O)c2ccc(C(=O)N3CC(C)CC(C)C3)cc2)cc1 (stereo not given)	-17.9%	·	0.0%	-26.3%	19.5%	2.6%
CCOC(=O)c1c(CS(=O)(=O)c2ccccc2)n(C)c2cc(Br)c(O)c(CN(C)C)c12	-18.2%	4.8%	-2.5%	-6.1%	5.8%	19.4%
CC(C)NS(=O)(=O)c1ccc(OCC(=O)N2CCN(c3ccccc3F)CC2)cc1	-2.4%	·	1.1%	1.3%[59 µM]	42.1%	4.4%
CCOC(=O)c1c(CC(C)C)csc1NC(=O)CCl	-24.4%[11.4 µM]	-3.8%	-4.7%	24.9%[59 µM]	?	33.3%
O=C(CCC1CCCN(C(=O)CC2=CCCCC2)C1)N1CCN(c2ccccn2)CC1 (stereo not given)	14.1µM*	-1.1%	2.4%	13.7%	-16.5%	-3.4%
CN(C)/C=C1\N=C(c2cccs2)OC1=O	-6.4%	4.9%	-5.2%	-13.3%	12.4%	-2.8%
O=C(NCC(c1cccnc1)N1CCc2ccccc2C1)C(=O)Nc1ccccc1F (stereo not given)	?	·	2.6%	?	-10.0%	?
CNCC(O)Cn1c2c(c3ccccc31)CCCC2 (stereo not given)	28.2µM*	12.2%	-4.7%	50.1µM*	-4.9%	?
